# Results as given in the supplement of paper PMC9694430.
# Values joined by “and” are separate entries in the source; they are usually repeats but may differ in a detail not shown here. Equal entries are not always repeated. Structures can show the parent of a compound that is named as a salt.
# Tested on: LOC_OS01G57100-cb003
# Assay: thermal shift delta Tm vs DMSO control; higher = stronger stabilization (binding)
# Details: 12.5 µM; protein concentration 2 µM
# Summary of the method: (§1)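 Heating from 25°C to 95°C at 0.05°C/s, fluorescence was recorded for 19.5 μl wells of 2 μM E. coli-expressed, purified rice kinase domain in 100 mM potassium phosphate pH 7.5, 150 mM NaCl, 10% glycerol and 5 × SYPRO Orange with compound in DMSO. Boltzmann fits gave melting temperatures for this differential scanning fluorimetry assay. The shift reported is the mean of three replicates against the DMSO-only protein.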
# 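Also: purified Escherichia coli-expressed rice kinase domain construct.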
row,SMILES,thermal shift delta Tm
1,COc1cc(Nc2ncc(F)c(Nc3ccc4c(n3)NC(=O)C(C)(C)O4)n2)cc(OC)c1OC,4.83 °C
2,Cc1ccc(-n2nc(C(C)(C)C)cc2NC(=O)Nc2ccc(OCCN3CCOCC3)c3ccccc23)cc1 [Doramapimod (BIRB 796)],1.19 °C
3,CC#CC(=O)N1CC[C@@H](n2c(=O)n(-c3ccc(Oc4ccccc4)cc3)c3c(N)ncnc32)C1 [ONO-4059 (GS-4059) hydrochloride],0.49 °C
4,O=C(NC[C@H](O)CO)c1ccncc1Nc1ccc(I)cc1F,0.55 °C
5,CO[C@H]1C[C@@H]2CC[C@@H](C)[C@@](O)(O2)C(=O)C(=O)N2CCCC[C@H]2C(=O)O[C@H]([C@H](C)C[C@@H]2CC[C@@H](O)[C@H](OC)C2)CC(=O)[C@H](C)/C=C(\C)[C@@H](O)[C@@H](OC)C(=O)[C@H](C)C[C@H](C)/C=C/C=C/C=C/1C [Rapamycin (Sirolimus)],1.56 °C
6,COc1c(C)c(C(=O)c2ccc(N)c(C(=O)O)c2)n2ccccc12,1.57 °C
7,CC(C)CC(=O)Nc1n[nH]c2c1CN(C(=O)C1CCN(C)CC1)C2(C)C,1.01 °C
8,COc1cc2ncnc(Nc3ccc(O)c(Br)c3)c2cc1OC,0.74 °C
9,CCN(CC)CCCC(C)Nc1nc(C)cc(Nc2ccc3nc(C)cc(N)c3c2)n1 (centres undefined),1.43 °C
10,Cc1cc(NC(=O)c2cccc(NC(=O)/C=C/CN(C)C)c2)ccc1Nc1nccc(-c2cccnc2)n1,1.86 °C
11,COc1cc2ncnc(Nc3cccc(Cl)c3F)c2cc1OC(=O)N1CCN(C)C[C@H]1C,1.43 °C
12,Cc1ccc(C(=O)Nc2ccc(Oc3cc4cnn(C)c4cc3-c3cn[nH]c3)c(F)c2)c(=O)n1-c1ccc(F)cc1,2.31 °C
13,CC#CC(=O)N1CCC[C@H]1c1nc(-c2ccc(C(=O)Nc3ccccn3)cc2)c2c(N)nccn12 [Acalabrutinib (ACP-196)],0.82 °C
14,Nc1ncccc1-c1nc2ccc(-c3ccccc3)nc2n1-c1ccc(C2(N)CCC2)cc1 [Miransertib (ARQ 092) HCl],-0.19 °C
15,Cc1cc(C(C)Nc2ccccc2)c2nc(N3CCOCC3)cc(=O)n2c1 (centres undefined),0.23 °C
16,COc1cc2nccc(Oc3ccc(NC(=O)C4(C(=O)Nc5ccc(F)cc5)CC4)cc3)c2cc1OC [Cabozantinib malate (XL184)],1.34 °C
17,COC(=O)N[C@@H](C)CNc1nccc(-c2cn(C(C)C)nc2-c2cc(Cl)cc(NS(C)(=O)=O)c2F)n1 [Encorafenib (LGX818)],1.3 °C
18,COc1ccc(C(=O)Nc2sc3c(c2C(N)=O)CCCC3)cc1OC,1.3 °C
19,CN1C(=O)[C@@H](NC(=O)c2n[nH]c(Cc3ccccc3)n2)COc2ccccc21,0.85 °C

row,SMILES,thermal shift delta Tm
1,Nc1nccc(Oc2ccc(NC(=O)c3c[nH]cc(-c4ccc(F)cc4)c3=O)cc2F)c1Cl,2.6 °C
2,COc1cc2c(c(OC)c1OC)-c1c(cc3c(c1OC)OCO3)CC(C)C(C)C2 (centres undefined) [Schisandrin B (Sch B)],0.61 °C
3,COC(=O)c1ccc2c(c1)NC(=O)/C2=C(\Nc1ccc(N(C)C(=O)CN2CCN(C)CC2)cc1)c1ccccc1 [Nintedanib (BIBF 1120)],0.08 °C
4,O=C(Nc1ccccc1C(=O)NC1CCCCNC1=O)c1cc2ccccc2s1 (centres undefined),1.14 °C
5,Cc1cc(C)c(/C=C2\C(=O)Nc3ccccc32)[nH]1 [Semaxanib (SU5416)],1.1 °C
6,N#Cc1cccc(-c2c[nH]c3ncnc(N4CCOCC4)c23)c1,1.38 °C
7,Cc1ccc2nc(NCCN)c3ncc(C)n3c2c1,0.95 °C
8,C[C@@H]1CCN(C(=O)CC#N)C[C@@H]1N(C)c1ncnc2[nH]ccc12,1.55 °C and 1.07 °C
9,Cc1nc(NC(=O)N2CCC[C@H]2C(N)=O)sc1-c1ccnc(C(C)(C)C(F)(F)F)c1 [Alpelisib (BYL719)],0.37 °C
10,CNc1nc(Nc2cn(C(C)(C)C#N)nc2C)ncc1C(F)(F)F,1.92 °C
11,O=C(Nc1c[nH]nc1-c1nc2ccc(CN3CCOCC3)cc2[nH]1)NC1CC1,0.91 °C
12,N#Cc1ccc(-c2c(-c3ncn[nH]3)sc(N3CCOCC3)c2C#N)c(F)c1,0.86 °C
13,Oc1cccc(-c2nc(N3CCOCC3)c3oc4ncccc4c3n2)c1,1.36 °C
14,CN(C)C/C=C/C(=O)Nc1ccc(C(=O)Nc2cccc(Nc3ncc(Cl)c(-c4c[nH]c5ccccc45)n3)c2)cc1,4.58 °C
15,CCNC(=O)Nc1ccc(-c2nc(N3CCOC[C@@H]3C)c3c(n2)C(C)(C)S(=O)(=O)C3)cc1,2.26 °C
16,CNC(=O)c1cc(Oc2ccc3nc(N[C@@H]4CCCC[C@H]4O)sc3c2)ccn1,1.55 °C
17,CN(C)CCOc1ccc(-c2nc(-c3ccncc3)c(-c3ccc4c(c3)CC/C4=N\O)[nH]2)cc1,1.76 °C
18,Cc1ccc(NC(=O)c2cccc(N(C)C)c2)cc1NC(=O)c1ccc(O)cc1,2.98 °C

# Tested on: LOC_OS01G60330-cb001
# Assay: as above
# Details: 12.5 µM; protein concentration 2 µM
# Summary of the method: as §1
row,SMILES,thermal shift delta Tm
1,COc1cc(Nc2ncc(F)c(Nc3ccc4c(n3)NC(=O)C(C)(C)O4)n2)cc(OC)c1OC,4.41 °C
2,Cc1ccc(-n2nc(C(C)(C)C)cc2NC(=O)Nc2ccc(OCCN3CCOCC3)c3ccccc23)cc1 [Doramapimod (BIRB 796)],1.27 °C
3,CC#CC(=O)N1CC[C@@H](n2c(=O)n(-c3ccc(Oc4ccccc4)cc3)c3c(N)ncnc32)C1 [ONO-4059 (GS-4059) hydrochloride],0.71 °C
4,O=C(NC[C@H](O)CO)c1ccncc1Nc1ccc(I)cc1F,0.48 °C
5,CO[C@H]1C[C@@H]2CC[C@@H](C)[C@@](O)(O2)C(=O)C(=O)N2CCCC[C@H]2C(=O)O[C@H]([C@H](C)C[C@@H]2CC[C@@H](O)[C@H](OC)C2)CC(=O)[C@H](C)/C=C(\C)[C@@H](O)[C@@H](OC)C(=O)[C@H](C)C[C@H](C)/C=C/C=C/C=C/1C [Rapamycin (Sirolimus)],1.82 °C
6,COc1c(C)c(C(=O)c2ccc(N)c(C(=O)O)c2)n2ccccc12,0.95 °C
7,CC(C)CC(=O)Nc1n[nH]c2c1CN(C(=O)C1CCN(C)CC1)C2(C)C,1.35 °C
8,COc1cc2ncnc(Nc3ccc(O)c(Br)c3)c2cc1OC,0.32 °C
9,CCN(CC)CCCC(C)Nc1nc(C)cc(Nc2ccc3nc(C)cc(N)c3c2)n1 (centres undefined),0.65 °C
10,Cc1cc(NC(=O)c2cccc(NC(=O)/C=C/CN(C)C)c2)ccc1Nc1nccc(-c2cccnc2)n1,0.94 °C
11,COc1cc2ncnc(Nc3cccc(Cl)c3F)c2cc1OC(=O)N1CCN(C)C[C@H]1C,1.34 °C
12,Cc1ccc(C(=O)Nc2ccc(Oc3cc4cnn(C)c4cc3-c3cn[nH]c3)c(F)c2)c(=O)n1-c1ccc(F)cc1,1.94 °C
13,CC#CC(=O)N1CCC[C@H]1c1nc(-c2ccc(C(=O)Nc3ccccn3)cc2)c2c(N)nccn12 [Acalabrutinib (ACP-196)],0.94 °C
14,Nc1ncccc1-c1nc2ccc(-c3ccccc3)nc2n1-c1ccc(C2(N)CCC2)cc1 [Miransertib (ARQ 092) HCl],0.58 °C
15,Cc1cc(C(C)Nc2ccccc2)c2nc(N3CCOCC3)cc(=O)n2c1 (centres undefined),1.22 °C
16,COc1cc2nccc(Oc3ccc(NC(=O)C4(C(=O)Nc5ccc(F)cc5)CC4)cc3)c2cc1OC [Cabozantinib malate (XL184)],0.89 °C
17,COC(=O)N[C@@H](C)CNc1nccc(-c2cn(C(C)C)nc2-c2cc(Cl)cc(NS(C)(=O)=O)c2F)n1 [Encorafenib (LGX818)],0.6 °C
18,COc1ccc(C(=O)Nc2sc3c(c2C(N)=O)CCCC3)cc1OC,1.24 °C
19,CN1C(=O)[C@@H](NC(=O)c2n[nH]c(Cc3ccccc3)n2)COc2ccccc21,0.1 °C

row,SMILES,thermal shift delta Tm
1,Nc1nccc(Oc2ccc(NC(=O)c3c[nH]cc(-c4ccc(F)cc4)c3=O)cc2F)c1Cl,1.42 °C
2,COc1cc2c(c(OC)c1OC)-c1c(cc3c(c1OC)OCO3)CC(C)C(C)C2 (centres undefined) [Schisandrin B (Sch B)],0.33 °C
3,COC(=O)c1ccc2c(c1)NC(=O)/C2=C(\Nc1ccc(N(C)C(=O)CN2CCN(C)CC2)cc1)c1ccccc1 [Nintedanib (BIBF 1120)],1.75 °C
4,O=C(Nc1ccccc1C(=O)NC1CCCCNC1=O)c1cc2ccccc2s1 (centres undefined),1.02 °C
5,Cc1cc(C)c(/C=C2\C(=O)Nc3ccccc32)[nH]1 [Semaxanib (SU5416)],6.76 °C
6,N#Cc1cccc(-c2c[nH]c3ncnc(N4CCOCC4)c23)c1,0.98 °C
7,Cc1ccc2nc(NCCN)c3ncc(C)n3c2c1,0.28 °C
8,C[C@@H]1CCN(C(=O)CC#N)C[C@@H]1N(C)c1ncnc2[nH]ccc12,0.87 °C and 1.25 °C
9,Cc1nc(NC(=O)N2CCC[C@H]2C(N)=O)sc1-c1ccnc(C(C)(C)C(F)(F)F)c1 [Alpelisib (BYL719)],0.43 °C
10,CNc1nc(Nc2cn(C(C)(C)C#N)nc2C)ncc1C(F)(F)F,1.38 °C
11,O=C(Nc1c[nH]nc1-c1nc2ccc(CN3CCOCC3)cc2[nH]1)NC1CC1,11.9 °C
12,N#Cc1ccc(-c2c(-c3ncn[nH]3)sc(N3CCOCC3)c2C#N)c(F)c1,1.05 °C
13,Oc1cccc(-c2nc(N3CCOCC3)c3oc4ncccc4c3n2)c1,1.6 °C
14,CN(C)C/C=C/C(=O)Nc1ccc(C(=O)Nc2cccc(Nc3ncc(Cl)c(-c4c[nH]c5ccccc45)n3)c2)cc1,12.2 °C
15,CCNC(=O)Nc1ccc(-c2nc(N3CCOC[C@@H]3C)c3c(n2)C(C)(C)S(=O)(=O)C3)cc1,0.52 °C
16,CNC(=O)c1cc(Oc2ccc3nc(N[C@@H]4CCCC[C@H]4O)sc3c2)ccn1,0.59 °C
17,CN(C)CCOc1ccc(-c2nc(-c3ccncc3)c(-c3ccc4c(c3)CC/C4=N\O)[nH]2)cc1,0.92 °C
18,Cc1ccc(NC(=O)c2cccc(N(C)C)c2)cc1NC(=O)c1ccc(O)cc1,1.17 °C
